# In PubChem BioAssay AID1035470 (Broad Institute, 2014):
# In all, about 1,800 compounds went through this assay and fewer than 10 were called active. Not shown: some 16% with an inconclusive outcome.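 The calls were made as follows: active = compound lowering the normal-ribosome reporter at least twice as much as the humanized-ribosome reporter, growth loss under a set limit; inconclusive = no clear call, values can overlap the other calls; inactive = the rest.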 A selection follows. Results with a measured potency or affinity are listed apart.
# Assay: E. coli strain growth, wild-type against G2058 humanized RFP mutant – G2058 mutant RFP vs wild-type GFP, cherry-pick, two tests, dose response (AID 1035470)
# Details: E. coli WT-GFP vs G2058-humanized RFP, fluorescence, 24 h; series mostly up to 50 µM; activity change, negative = inhibition: at the top concentration
row,SMILES,"activity change, negative = inhibition"
1,COC(=O)CNC(=O)COC(=O)c1ccc(Cl)nc1,26.5 (inactive)
2,CC(OC(=O)CCc1nc2ccccc2c(=O)[nH]1)C(=O)c1ccc(Br)cc1 (configuration not stated),1.11 (inactive)
3,C(=C/c1nccc2c1[nH]c1ccccc12)/c1ccc2c(c1)OCO2,-9.87 (inactive)
4,O=C(Nc1cc(S(=O)(=O)N2CCOCC2)ccc1N1CCOCC1)c1ccc([N+](=O)[O-])s1,-15.8 (inactive)
5,Cc1cc(Br)cn2c(Cc3cccc(Cl)c3)c(-c3ccco3)nc12,-8.14 (inactive)
6,Cc1nc2ccccn2c1C(=O)Nc1ccc(Cl)cc1,5.9 (inactive)
7,COC(=O)c1ccc(CSc2nc3ccccc3s2)o1,-11 (inactive)
8,C[C@@H]1CCCCO[C@@H](CN(C)C(=O)CCCN(C)C)[C@H](C)CN([C@@H](C)CO)C(=O)c2cc(NC(=O)Nc3cccc4ccccc34)ccc2O1,31.3 (inactive)
9,Cc1nc(Nc2ccccc2)sc1C(=O)Nc1ccccc1,-26.5 (inactive)
10,Cn1c(=O)c2c(ncn2CC(O)CNc2ccc(F)cc2)n(C)c1=O (configuration not stated),-11.4 (inactive)
11,CC1Cc2cc(S(=O)(=O)N3CCN(c4cccc(Cl)c4)CC3)ccc2N1C(=O)C1CC1 (configuration not stated),-12.6 (inactive)
12,Nc1ccccc1C#CC(=O)c1ccccc1,-20.3 (inactive)
13,Cn1cc(CN2CCCC(C(=O)c3cccs3)C2)c(-c2cccc(Cl)c2)n1 (configuration not stated),-5.45 (inactive)
14,CC(=O)N1c2c(cc(Br)cc2S(=O)(=O)N2CCCCC2)CC1C (configuration not stated),-1.15 (inactive)
15,CC(OC(=O)COc1ccccc1)C(=O)NC1CCCC1 (configuration not stated),-8.33 (inactive)
16,O=C(CCNC(=O)c1ccco1)Nc1cccc(Br)c1,-16.9 (inactive)
17,CC1(C)CC2CC(C)(CN2c2ncnc3ccccc23)C1 (configuration not stated),-16.7 (inactive)
18,CS(=O)(=O)N(CC(=O)N1CCc2ccccc2C1)c1cccc(Br)c1,-13 (inactive)
19,O=S(=O)(NCc1cc(-c2ccccc2)no1)c1ccccc1Cl,-13.4 (inactive)
20,CC(=O)c1ccc(-c2cccc([C@H]3[C@@H]4C=CC[C@@H](C)[C@@H]4C(=O)N3Cc3ccccc3)c2)cc1,-7.13 (inactive)
21,O=C(NC1CCCCC1)C(c1cccc2ccccc12)n1c(=O)c(-c2ccco2)nc2ccccc21 (configuration not stated),-10.3 (inactive)

row,SMILES,"activity change, negative = inhibition"
1,CC(C)(C)CC(=O)NCCc1csc(-c2ccccc2)n1,1.87 (inactive)
2,Cc1cccc(NC(=O)CN(C)S(=O)(=O)c2cccs2)c1,-12.2 (inactive)
3,Cc1ccc2oc(C(=O)N(C)Cc3ccc(C)o3)c(C)c2c1,-5.54 (inactive)
4,O=C(NCc1cccnc1)C1CCN(S(=O)(=O)c2cc([N+](=O)[O-])ccc2Cl)CC1,-18.9 (inactive)
5,COc1ccc(CNC(=O)c2sc3nc4c(c(C(F)(F)F)c3c2N)CCC4)cc1OC,-15.1 (inactive)
6,CSc1ccccc1OCc1cc(C(=O)N(C)Cc2nonc2C)no1,-7.56 (inactive)
7,O=C1Nc2ccc(F)cc2C12Nc1ccccc1-c1nnc(SCc3ccccc3)nc1O2 (configuration not stated),-11.2 (inactive)
8,COc1cccc(NC2=Nc3cccc4cccc2c34)c1,-20.4 (inactive)
9,COCc1nnc(NC(=O)c2ccc(S(=O)(=O)N3CCCC3)cc2)o1,-10.3 (inactive)
10,O=C(COc1cccc2c1CCN(Cc1ccc(Br)cc1)C2=O)N1CCOCC1,-5.18 (inactive)
11,Cc1cccc(OCc2nc(C#N)c(N3CCCC3)o2)c1,5.24 (inactive)
12,Cc1onc(-c2c(Cl)cccc2Cl)c1C(=O)Nc1ccc(Cl)cn1,-0.987 (inactive)
13,NS(=O)(=O)c1ccc(NC(=O)CCC(=O)O)cc1,23.6 (inactive)
14,Cc1ccc(NC(=O)C[n+]2cc(-c3ccccc3)n3c2CCC3)cc1,12.5 (inactive)
15,Cc1ccc(S(=O)(=O)Nc2ccc3c(c2)C(=O)N([C@@H](C)CO)C[C@@H](C)[C@H](CN(C)C(=O)c2ccccc2)OCCCC[C@@H](C)O3)cc1,0.461 (inactive)
16,COc1ccc(NC(=O)Nc2cccc3c2O[C@@H](CN(C)S(=O)(=O)c2ccc(Cl)cc2)[C@H](C)CN([C@@H](C)CO)C3=O)cc1,2.46 [at 26 µM] (inactive)
17,O=C1c2ccccc2C(=O)N1CCc1c[nH]c2ccccc12,-10.9 (inactive)
18,CC(=O)Cc1cc(O)c2ccccc2c1OC(=O)c1ccc(Br)cc1,-5.75 (inactive)
19,COc1ccc(CC(=O)NC(C)c2ccc3ccccc3c2)cc1 (configuration not stated),-2.81 (inactive)
20,Fc1ccc(Br)cc1SCCc1ccncc1,-17.4 (inactive)
21,C[C@@H]1CCCCO[C@@H](CN(C)C)[C@H](C)CN([C@@H](C)CO)C(=O)c2cc(NC(=O)Nc3cccc4ccccc34)ccc2O1,17.4 (inactive)

row,SMILES,"activity change, negative = inhibition"
1,Cc1onc(-c2ccccc2)c1C(=O)Oc1ccccc1,-2.9 (inactive)
2,COC(=O)c1ccc2nc(-c3ccc(OC)c(OC)c3)c(Cc3ccc(C)cc3)n2c1,-12 (inactive)
3,COc1ccc(C(=O)NCCC2=CCCCC2)cc1[N+](=O)[O-],-2.38 (inactive)
4,C[C@H]1CN([C@@H](C)CO)C(=O)CCCn2nncc2CO[C@@H]1CN(C)Cc1ccccc1C(F)(F)F,-15.1 (inactive)
5,COc1ccc(N2C(=O)C3C(c4ccc(C(=O)O)cc4)NC(Cc4ccccc4)(C(=O)O)C3C2=O)c([N+](=O)[O-])c1 (configuration not stated),5.02 (inactive)
6,Cc1ccc2nc(-c3ccc(Cl)cc3)c(Cc3ccccc3C(F)(F)F)n2c1,11.2 (inactive)
7,COc1ccc2cc(CO)c3cc(OC)c(OC)cc3c2c1,-16.3 (inactive)
8,CC(C)(C)NC(=O)C(c1ccncc1)N(Cc1ccc(F)cc1)C(=O)c1ccc(-c2ccccc2)[nH]1 (configuration not stated),-0.988 (inactive)
9,Cc1noc(C)c1NC(=O)N(C)C[C@H]1OCCCC[C@@H](C)Oc2ccc(NC(=O)Nc3cccc4ccccc34)cc2C(=O)N([C@@H](C)CO)C[C@H]1C,2.78 (inactive)
10,Cn1c(CCN2CCOCC2)nc2cc(NC(=O)c3cccs3)ccc21,24.4 (inactive)
11,COc1ccccc1C(C(C(=O)c1ccccc1)N1CCOCC1)N1CCOCC1 (configuration not stated),-8.67 (inactive)
12,Cc1cccc(-c2ccc([C@H]3[C@@H](CO)N4CCCCN(S(=O)(=O)c5ccccc5C)C[C@H]34)cc2)c1,-14.4 (inactive)
13,CCc1cc(CN2CCOCC2)c(NC(=O)c2ccccc2)s1,-6.48 (inactive)
14,COc1ccccc1CC(=O)NCCc1c[nH]c2ccccc12,3.23 (inactive)
15,Cn1c(=O)n(C)c2cc([N+](=O)[O-])c(N3CCN(C(=O)c4cccc(F)c4)CC3)cc21,-10.1 (inactive)
16,O=C(CSCc1ccc(Br)cc1)NCc1ccccn1,-9.31 (inactive)
17,Cc1ccc(CCN2C(=O)c3ccccc3C2C(=O)NCc2cccnc2)cc1 (configuration not stated),-2.74 (inactive)
18,CS(=O)(=O)c1ccc(Cl)c(NC(=O)COC(=O)c2c(Cl)cccc2Cl)c1,-18.7 (inactive)
19,COCC#Cc1ccc2c(c1)O[C@H](CN(C)C(=O)c1ccccc1)[C@@H](C)CN([C@H](C)CO)S2(=O)=O,-19 (inactive)
20,Cc1noc(C)c1NC(=O)Nc1ccc2c(c1)C(=O)N([C@H](C)CO)C[C@H](C)[C@H](CN(C)C(=O)Nc1ccc3c(c1)OCO3)OCCCC[C@H](C)O2,15 (inactive)
